In PubChem BioAssay:

Columns and labels:
[1] = tested on: Human papillomavirus type 1a protein E7 (residues 44-93); assay: small molecules binding HPV E7 44-93 – biochemical, small-molecule microarray, residues 44-93, 635 nm fluorescence, primary screen (AID 1108); conditions: fluorescence 635 nm, higher = more signal;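 further: E7 fragment applied at 1 µg/mL in TBST for 1 h at 4 C; score combines spot fluorescence with its signal to noise ratio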
[2] = hepatitis C replication reporter changes, two-sided – Huh7 cells, luciferase reporter, HCV replication inhibitor project, primary screen (AID 1109); conditions: Huh7 HCV replicon luciferase reporter, 48 h; higher = more signal;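 further: huh7 hepatoma cells harbouring a luciferase neomycin HCV replicon reporter; luciferase luminescence as measure of HCV replicon replication; test concentration not given here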
[3] = biological target: Left-right determination factor 2 (Homo sapiens) (UniProt O00292); assay: small molecules binding LEFTY2 protein – biochemical, small-molecule microarray, 635 nm fluorescence scan, primary screen (AID 1110); conditions: higher = more signal
[4] = biological target: Calmodulin-1 (Homo sapiens) (UniProt P0DP23); assay: small molecules binding calmodulin-1 with EGTA – biochemical, small-molecule microarray, Cy5-labelled CALM1, profiling panel (AID 1111); conditions: Cy5-CALM1 binding fluorescence, higher = more signal;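 further: labelled calmodulin applied in Tris saline Tween buffer holding calcium plus EGTA and DTT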
[5] = biological target: Calmodulin-1 (Homo sapiens) (UniProt P0DP23); assay: small molecules binding Ca-loaded calmodulin-1 – biochemical, small-molecule microarray, Cy5-labelled CALM1, plus calcium, artefact control for SMM control-protein annotation, profiling panel (AID 1112); conditions: Cy5-CALM1 binding fluorescence, higher = more signal;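 further: score merges spot fluorescence with signal to noise from triplicate slides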
[6] = probe aWnt5a binding to arrayed compounds – biochemical, biotinylated probe, 635/667 nm fluorescence, primary screen (AID 1113); conditions: small-molecule microarray, higher = more signal;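 further: score merges 667 nm fluorescence intensity with signal-to-noise per printed feature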
[7] = probe aShh binding to arrayed compounds – biochemical, biotinylated probe, 635/667 nm fluorescence, primary screen (AID 1114); conditions: small-molecule microarray, higher = more signal;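 further: probe is biotin-labelled aShh protein from a stem cell growth factor screen; measures binding of labelled protein to compounds printed on the slide; score merges feature fluorescence at 667 nm with signal-to-noise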
[8] = probe aNog binding to arrayed compounds – biochemical, biotinylated probe, 635/667 nm fluorescence, primary screen (AID 1115); conditions: small-molecule microarray, higher = more signal;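 further: probe is biotinylated aNog protein used at 0.15 µg/mL for 1 h at 4 C; z-score combines 667 nm fluorescence of each spot with its signal to noise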
[9] = biological target: Torsin-1A-interacting protein 1 (Homo sapiens) (UniProt Q5JTV8); assay: compound microarray binding of lysate hLAP1 – cell lysate, small-molecule microarray, COS7 lysate, 635/667 nm fluorescence, primary screen (AID 1116); conditions: 635 nm fluorescence, higher = more signal
[10] = biological target: Alpha-bungarotoxin (Bungarus multicinctus) (UniProt P60615); assay: compounds binding labelled alpha-BTX control protein – biochemical, small-molecule microarray, Alexa647 label, 635/667 nm fluorescence, artefact control for SMM control protein annotation, profiling panel (AID 1117); conditions: alpha-BTX-A647 binding fluorescence, higher = more signal
Sequence of Alpha-bungarotoxin (Bungarus multicinctus) (P60615 whole entry, looked up): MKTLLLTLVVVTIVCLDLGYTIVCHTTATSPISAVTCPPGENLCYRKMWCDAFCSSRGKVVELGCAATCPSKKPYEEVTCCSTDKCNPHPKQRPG

Sequence of Torsin-1A-interacting protein 1 (Homo sapiens) (Q5JTV8 whole entry, looked up): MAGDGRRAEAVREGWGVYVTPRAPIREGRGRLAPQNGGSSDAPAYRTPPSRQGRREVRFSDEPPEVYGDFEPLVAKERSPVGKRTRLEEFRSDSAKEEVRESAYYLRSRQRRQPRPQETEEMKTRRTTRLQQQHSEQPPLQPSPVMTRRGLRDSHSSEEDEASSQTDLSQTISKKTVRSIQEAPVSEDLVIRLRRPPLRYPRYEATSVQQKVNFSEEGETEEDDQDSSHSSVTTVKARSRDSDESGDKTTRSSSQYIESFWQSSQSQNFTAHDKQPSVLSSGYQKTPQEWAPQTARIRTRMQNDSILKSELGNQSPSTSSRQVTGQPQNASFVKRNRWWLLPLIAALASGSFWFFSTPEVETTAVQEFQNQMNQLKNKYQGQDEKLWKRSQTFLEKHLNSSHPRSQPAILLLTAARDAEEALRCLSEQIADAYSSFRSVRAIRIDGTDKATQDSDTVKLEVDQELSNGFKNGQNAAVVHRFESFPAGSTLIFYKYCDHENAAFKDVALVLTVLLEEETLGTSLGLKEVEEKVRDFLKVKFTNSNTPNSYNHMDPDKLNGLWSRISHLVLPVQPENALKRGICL
Sequence of Left-right determination factor 2 (Homo sapiens) (O00292 whole entry, looked up): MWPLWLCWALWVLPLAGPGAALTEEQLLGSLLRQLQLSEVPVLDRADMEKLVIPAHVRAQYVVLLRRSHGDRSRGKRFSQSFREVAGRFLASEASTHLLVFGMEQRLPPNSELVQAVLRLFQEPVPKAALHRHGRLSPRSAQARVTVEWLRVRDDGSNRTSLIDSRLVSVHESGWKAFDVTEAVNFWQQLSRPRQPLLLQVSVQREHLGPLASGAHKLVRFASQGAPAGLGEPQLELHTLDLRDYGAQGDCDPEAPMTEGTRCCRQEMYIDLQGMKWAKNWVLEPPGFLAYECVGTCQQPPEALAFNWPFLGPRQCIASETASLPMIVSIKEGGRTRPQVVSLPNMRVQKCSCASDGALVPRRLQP

Row | SMILES | composite z-score [1] | z-score [2] | composite z-score [3] | composite z-score [4] | composite z-score [5] | composite z-score [6] | composite z-score [7] | composite z-score [8] | composite z-score [9] | composite z-score [10]
1 | CCOC(=O)C[C@H]1[C@H](OC(=O)c2cc3ccccc3oc2=O)[C@@H](NC(=O)c2ccc(-c3ccccc3)cc2)c2cc(OCCCO)ccc2N1C(=O)Cc1ccc(OC)cc1 | 0.697 | -0.971 | 0.497 | -0.0241 | -0.273 | -0.0735 | -0.0035 | 0.179 | 0.674 | 0.731
2 | CCOC(=O)C[C@H]1[C@H](OC(=O)c2cc3ccccc3oc2=O)[C@@H](NC(=O)Cc2ccc(OC)cc2)c2cc(OCCCO)ccc2N1C(=O)Cc1ccc(OC)cc1 | 0.351 | -1.73 | 0.594 | -0.326 | -0.54 | -0.096 | -0.145 | -0.0428 | 0.0475 | 0.329
3 | CCCC1(C(=O)OC)C=C2C(=C(C(C)C)C(=O)C2C)CN1 (stereo not given) | -0.311 | -0.808 | -0.557 | 0.312 | 0.771 | 0.0375 | 0.381 | 0.658 | 2.29 | -0.593
4 | COC(=O)C1=CC(CCCO)=CC(c2ccc(CN3CCCC3)cc2)N(C)C=C1C(=O)OC (stereo not given) | 1.3 | -0.979 | 0.0465 | 1 | 0.316 | 0.002 | 0.582 | 0.776 | 1.66 | 0.57
5 | C=CC[C@]1(C(N)=O)N=C(c2ccc(OCCCO)cc2)O[C@H]1c1ccccc1N=[N+]=[N-] | 0.811 | 0.304 | 0.0562 | 0.85 | 0.0151 | 0.0317 | 0.0611 | -0.153 | 1.29 | 1.71
6 | COCCCNC(=O)[C@@]1(c2ccc([N+](=O)[O-])cc2)CC(=O)N(C2CCCCC2)[C@@H]1c1ccc(CO)cc1I | -0.191 | -1.9 | -0.199 | 0.582 | -0.0952 | -0.0051 | -0.0904 | 0.968 | 1.17 | 0.302
7 | C=CC[C@H](OC(=O)Nc1ccc(SC)cc1)c1ccc(O)c(F)c1 | -0.419 | 0.599 | -0.722 | -0.652 | -0.328 | -0.147 | -0.0709 | -0.267 | 1.82 | -0.165
8 | CN1C(=O)C2C=CC(C(O)c3ccc(I)cc3)N(N(c3ccccc3)c3ccccc3)C2C1=O (stereo not given) | -0.802 | -1.55 | -0.953 | 0.95 | -0.0638 | -0.0735 | 0.0469 | 0.878 | -0.119 | 0.98
9 | COC(=O)C1(CC(C)C)C=C2C(=C(C)C(=O)C2C)CN1 (stereo not given) | -0.412 | -1.01 | -0.253 | 0.0595 | 0.89 | 0.432 | 1.79 | 0.825 | 0.653 | 0.096
10 | O=C(O)C1=CC[C@H]2C(=O)N(c3ccccc3)C(=O)[C@@H]12 | 1.37 | 0.49 | 0.412 | 0.661 | -0.388 | 0.155 | 0.369 | 0.883 | 0.769 | 0.955
11 | O=C1c2ccccc2[C@@]2(Cc3ccccc3N(CC(F)(F)F)C2=O)[C@H](c2ccc(CO)cc2)N1Cc1ccccc1 | -0.143 | -1.22 | 0.2 | -0.469 | 0.457 | 0.0371 | 0.0178 | -0.238 | -0.131 | -0.0056
12 | C=CCNC(=O)[C@H]1[C@@H]2C(=O)O[C@@H](c3ccccc3)[C@@H](c3ccccc3)N2[C@@H](c2ccc(O)cc2)[C@]12C(=O)Nc1ccc(C#CCC(C(=O)OC)C(=O)OC)cc12 | -0.952 | -0.174 | -0.243 | -0.416 | -0.401 | -0.0495 | 0.171 | -0.302 | 0.49 | 0.0559
13 | COCCCNC(=O)[C@@]1(Cc2ccccc2I)c2ccccc2C(=O)N(C2CCCCC2)[C@H]1c1ccc(CO)cc1 | 1.13 | -1.45 | -0.418 | 0.634 | 0.305 | -0.0061 | 0.313 | -0.417 | 1.57 | 1.19
14 | C[N+](C)(C)CCCC[C@@H]1NC(=O)[C@H]2C[C@@H](C(=O)O)[C@@H](c3ccc(O)cc3)N2C1=O | 0.315 | 3.08 | 0.436 | -0.171 | 0.11 | -0.147 | -0.375 | -0.14 | 1.74 | 0.343
